Source: PubChem BioAssay (several laboratories)
Anthrax LF prot = blocks Bacillus anthracis lethal factor protease | hit rate 0.12% among 360,000 | multiplex microsphere protease cleavage assay, LF | inhibition, % at 10 µM
Target sequence (P15917 whole entry, looked up): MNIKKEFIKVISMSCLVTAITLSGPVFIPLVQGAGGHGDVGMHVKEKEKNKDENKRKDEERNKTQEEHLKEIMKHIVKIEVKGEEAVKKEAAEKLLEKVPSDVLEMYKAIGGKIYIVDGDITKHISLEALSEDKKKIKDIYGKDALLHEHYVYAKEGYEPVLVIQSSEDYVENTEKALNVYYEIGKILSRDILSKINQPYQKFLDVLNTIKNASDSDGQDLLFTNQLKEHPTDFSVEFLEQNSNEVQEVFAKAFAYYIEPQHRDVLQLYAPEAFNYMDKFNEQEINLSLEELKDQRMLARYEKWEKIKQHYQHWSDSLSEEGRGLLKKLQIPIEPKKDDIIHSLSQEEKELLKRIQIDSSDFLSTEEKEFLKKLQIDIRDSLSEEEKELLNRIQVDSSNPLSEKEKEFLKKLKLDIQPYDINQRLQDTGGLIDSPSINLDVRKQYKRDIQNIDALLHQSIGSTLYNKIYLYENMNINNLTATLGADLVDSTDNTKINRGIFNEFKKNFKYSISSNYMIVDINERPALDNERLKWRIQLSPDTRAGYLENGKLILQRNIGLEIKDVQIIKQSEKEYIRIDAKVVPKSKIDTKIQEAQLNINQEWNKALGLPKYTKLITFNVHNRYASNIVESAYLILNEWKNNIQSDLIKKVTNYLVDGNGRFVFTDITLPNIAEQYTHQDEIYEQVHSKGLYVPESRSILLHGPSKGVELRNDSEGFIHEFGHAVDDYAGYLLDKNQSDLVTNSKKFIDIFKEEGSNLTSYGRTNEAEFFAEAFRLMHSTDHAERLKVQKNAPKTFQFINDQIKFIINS
BJeLR viability = BJeLR cell viability loss. BJeLR (HRASV12) viability, CellTiter-Glo ATP luminescence, 48 h. inhibition, % (concentration not given with the values). hit rate 0.17% among 300,000. AID 1554; in the data active = inhibition above about 50%; inconclusive = no clear call, values can overlap the other calls
SARS 3CLpro inh = SARS-CoV 3CLpro protease inhibition; P0C6X7; recombinant SARS-CoV 3CLpro, quenched FRET peptide cleavage; inhibition, % at 6 µM; hit rate 0.14% among 290,000; in the data active = inhibition above about 12%
BoNT-F LC inh = BoNT F light chain protease inhibition | Multiplex microsphere protease cleavage assay, flow cytometry | inhibition, % at 10 µM | hit rate 0.22% among 360,000; in the data active = inhibition above about 35%, passing the limit was not always enough; inconclusive = no clear call, values can overlap the other calls
BoNT-A LC inh2 = BoNT A light chain protease inhibition | hit rate 0.17% among 360,000 | inhibition, % at 10 µM | AID 588499 | multiplex microsphere protease substrate cleavage, flow cytometry
Autofluor counter = flagged as autofluorescent in microsphere protease counterscreen. compound autofluorescence counterscreen, microsphere flow cytometry; hits give high values. fluorescence intensity (concentration not given with the values). hit rate 3.1% among 360,000. AID 624483; in the data active = fluorescence intensity above about 16000; inconclusive = no clear call, values can overlap the other calls
Of the large screens only hits and unclear results are named; the others gave an inactive call. Shown are actives, neighbours in structure and some others; about 3.6% of the full set was active somewhere. Cut-off read from the data, not from the text of the source, unless noted: active = inhibition above about 30%; inconclusive = no clear call, values can overlap the other calls; inactive = below that.

COc1ccc(CNC(=O)C(c2cccc(C)c2)N(C(=O)c2csnn2)C2CC2)cc1 (stereo not given)	none
CC(NC(=O)c1ccncc1)C(C)(C)C (stereo not given)	Autofluor counter 21180
C=CCNC(=O)CN1N=C(c2ccc(C)cc2)CCC1=O	none
CC(C)(C)c1ccc(C(=O)c2c[nH]c(C(=O)NCCCn3ccnc3)c2)cc1	BoNT-A LC inh2 inconclusive, Autofluor counter 24832
Cn1c(=O)cc(OCC(=O)NCCCN2CCN(c3ccccc3F)CC2)c2ccccc21	Autofluor counter 20602
CSc1ccc(CN2CCN(S(=O)(=O)Cc3ccccc3)CC2)cc1	Autofluor counter 27972
CC1=C(C(=O)Nc2ccccc2C)C2(CCCC2)C(C(N)=O)C(=O)N1 (stereo not given)	Autofluor counter 19911
Cc1c(NC(=O)CSc2nnnn2-c2ccc(O)cc2)c(=O)n(-c2ccccc2)n1C	BoNT-A LC inh2 inconclusive, Autofluor counter 23720
CCc1nnc(NC(=O)CN2CC(C)OC(C)C2)s1 (stereo not given)	BoNT-F LC inh 34
Cc1[nH]c2ccccc2c1C(=O)C(=O)NCc1nnnn1-c1ccc(F)cc1	none (no result: BJeLR viability, SARS 3CLpro inh)
O=C(COC(=O)c1cccnc1)c1ccc(Cl)cc1	Autofluor counter 19665
CC12CN(S(=O)(=O)c3ccccc3)CC(C)(CN(S(=O)(=O)c3ccccc3)C1)C2	Anthrax LF prot inconclusive, Autofluor counter inconclusive
COc1cc(F)c(C2=CC(=O)C[C@H](c3ccc(Cl)cc3)C2)cc1F	none (no result: BJeLR viability, SARS 3CLpro inh)
Cc1onc(-c2c(Cl)cccc2Cl)c1C(=O)NCc1ccccn1	none
O=C(CN1CCOCC1)Nc1c(C(=O)C2CC2)oc2ccccc12	none
O=c1oc2ccccc2cc1-c1nc2c(s1)CCc1ccccc1-2	BoNT-A LC inh2 64
O=C(O)C1CCN(Cc2cnn(-c3ccccc3)c2-n2cccc2)CC1	none
Nc1nnc(-c2cc3ccccc3oc2=O)s1	none
O=C(c1ccc([N+](=O)[O-])cc1)N1CCN(C(=O)C2CCCCC2)CC1	none
O=S1(=O)CC(N2CCN(CCO)CC2)CN1Cc1cn(Cc2ccc(C(F)(F)F)cc2)nn1 (stereo not given)	none (no result: BJeLR viability, SARS 3CLpro inh)
Cc1cc2ncn(/N=C/c3cccnc3)c2cc1C	none
COc1ccc(C2CC(=O)N3C(=C2C#N)SCC3(O)c2ccccc2)cc1 (stereo not given)	Autofluor counter 19377
CCCCCCCCNC(=O)CCNC(=O)c1ccc(C(C)(C)C)cc1	Autofluor counter 16679
Cc1ccc(C(=O)Nc2cccnc2)cc1C	none (no result: BJeLR viability, SARS 3CLpro inh)
CCCCN(C(=O)C1CCCO1)c1c(N)n(CCC)c(=O)[nH]c1=O (stereo not given)	none (no result: BJeLR viability, SARS 3CLpro inh)
COc1ccc(-c2noc(CCCC(=O)Nc3ccc(C(N)=O)cc3)n2)cc1	Autofluor counter 22075
CCNC(=O)n1nccc1C(C)Oc1ccccc1 (stereo not given)	Autofluor counter 21929
CCC(C)(C(=O)NC1CCCCC1)N(C(=O)CNC(C)=O)c1c(C)n(C)n(-c2ccccc2)c1=O (stereo not given)	none
Cc1ccc(NC(=O)CSc2nnc(-c3ccncc3)n2C)cc1C	BoNT-A LC inh2 inconclusive, Autofluor counter 20661
O=C(NC1=NCCS1)c1cc2ccccc2o1	Autofluor counter 20997
CCc1cccc(C)c1NC(=S)NCc1ccc2c(c1)cc(C)n2C	BoNT-A LC inh2 57
CC(=O)c1ccc(NC(=O)c2cccs2)cc1	none
CC1=C(C(=O)N2CCOCC2)CC(CC(=O)NCCCN(C)C)C(=O)N1CCCN1CCCC1=O (stereo not given)	none (no result: BJeLR viability, SARS 3CLpro inh)
Cc1ccc(NC(=O)c2ccc(OCc3c(C)noc3C)cc2)cc1	none (no result: Anthrax LF prot, BoNT-F LC inh, BoNT-A LC inh2, Autofluor counter)
CC(C)(C)NC(=O)C(c1ccco1)N(Cc1ccc(F)cc1)C(=O)c1snc(C(N)=O)c1N (stereo not given)	none
Cc1cc(NC(=O)CCC(=O)N(CC(=O)NC2CCCC2)c2ccc(Cl)cc2)no1	none
CCN(CC)C(=O)c1sc2nc(-c3cccs3)cc(-c3cccs3)c2c1N	none
COCCCN=CC1=C(O)CC(C)(C)CC1=O	BoNT-A LC inh2 inconclusive, Autofluor counter 23898
C=CCN1C(=O)C(C(C)CC)NC1=S (stereo not given)	BoNT-A LC inh2 inconclusive, Autofluor counter 18817 (no result: BJeLR viability)
Cc1cccc(N2CCN(S(=O)(=O)c3c(C(=O)N4CCCCC4)c(C)n(C)c3C)CC2)c1C	none
Cc1cccc(-n2c(=O)c(C#N)cc3c(=O)n4ccccc4nc32)c1	BoNT-A LC inh2 inconclusive, Autofluor counter 20190
COCC(C)NC(C(=O)Nc1ccc(C)c(Cl)c1)c1ccccc1 (stereo not given)	BoNT-A LC inh2 inconclusive, Autofluor counter 21763
CCOC(=O)C1(C)CCN1C(=O)c1ccc(C(=O)OC)cc1 (stereo not given)	none (no result: BJeLR viability, SARS 3CLpro inh)
CC(C)(C)CC(C)(C)NC(=S)Nc1ccc2nc(-c3ccccn3)c(-c3ccccn3)nc2c1	BoNT-A LC inh2 41.5
CC(C)NC(=S)N/N=C1\CCCCC1C1CCCCC1 (stereo not given)	BoNT-A LC inh2 inconclusive, Autofluor counter 22179
O=C1/C(=C\c2ccccn2)SC(=S)N1Nc1ncc(C(F)(F)F)cc1Cl	Autofluor counter 22887
CCc1ccc(CNCCNCC(C)O)cc1 (stereo not given)	Autofluor counter 21353
O=C(N=C1SC2CS(=O)(=O)CC2N1c1cc(Cl)ccc1Cl)C1CCCO1 (stereo not given)	none
Cc1cc(/C=C(\C#N)C(=O)Nc2ccc(F)cc2)c(C)n1-c1ccc(N2CCOCC2)c([N+](=O)[O-])c1	Autofluor counter 22759
O=C(c1ccc(Cl)c(S(=O)(=O)NCc2ccccc2)c1)N1CCN(c2ccccn2)CC1	Autofluor counter 18872
CCOc1ccc(-c2c(=O)n(OCc3ccccn3)c3ccccc3[n+]2[O-])cc1	Autofluor counter 22653
COc1ccc(Cc2nc3ccc(C(=O)NCC(C)(C)OC)cc3o2)cc1	none
Cc1ccc(C2C(C#N)=C(N)SC(N)=C2C#N)c(C)c1	BoNT-F LC inh 71, BoNT-A LC inh2 40
Cc1nc(-c2ccc(C(=O)Nc3cc(S(N)(=O)=O)ccc3C)cc2)cs1	none
COc1ccc(C2=Nn3c(nnc3-c3ccncc3)SC2)cc1OC	none
N#Cc1ccsc1NC(=O)c1ccc2ncsc2c1	none (no result: BJeLR viability, SARS 3CLpro inh)
O=[N+]([O-])c1ccc(S(=O)(=O)Nc2ccc(-c3ccc(N4CCOCC4)nn3)cc2)cc1	none (no result: SARS 3CLpro inh)
Cc1nc(SCC(=O)c2ccc(Cl)cc2)c([N+](=O)[O-])[nH]1	BoNT-A LC inh2 inconclusive, Autofluor counter 24383
CC(=O)c1ccc(OC(=O)c2cccs2)cc1	Autofluor counter 24802
CN(C)S(=O)(=O)c1ccc(N2CCCC2)c(C(=O)N2CCN(S(=O)(=O)c3ccccc3F)CC2)c1	Autofluor counter inconclusive (no result: SARS 3CLpro inh)
Cc1ccc(S(=O)(=O)N2CCN(C(=O)COC(=O)CCOc3ccc(C(C)(C)C)cc3)CC2)cc1	none (no result: SARS 3CLpro inh)
Cc1c(C(=O)NCc2ccc3c(c2)OCO3)oc2ccccc12	Autofluor counter 20346
O=C(Nc1ccc(F)cc1)N1CCC(c2nc3c(nnn3Cc3cccc(Cl)c3)c(=O)[nH]2)CC1	Autofluor counter 25569 (no result: BJeLR viability)
Cc1ccc(Cn2c(C3CCCN3c3nc(-c4cc(Cl)c(N)c(Cl)c4)cs3)nc3cc(Cl)c(Cl)cc32)cc1 (stereo not given)	none (no result: SARS 3CLpro inh)
COC(=O)c1cc(C)sc1NC(=O)c1cccnc1	Autofluor counter 24838
S=C1SCN(Cc2ccccn2)CN1Cc1ccco1	Autofluor counter 16488
O=C(OCCNC(=O)c1cc2ccccc2oc1=O)c1cccnc1	none
CCc1nc(NC(C)(C)C)c2cnn(-c3ccccc3)c2n1	BoNT-F LC inh inconclusive
COc1cccc(S(=O)(=O)Nc2ccc3sc(C)nc3c2)c1	Autofluor counter 16651
